From PubChem BioAssay (NCI)
The panel holds about 83,000 compounds, 20% with a hit somewhere; the sample as a whole holds those more often.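 Assay: single dose, 48 h. Readout: percent growth (0 = no net growth; negative = cell death). Active: <10.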 The source made the active and inactive calls.

Each molecule was assayed on CCRF-CEM leukemia (assay: NCI-60 one-dose screen, 48 h (100 = growth as untreated, 0 = no growth, -100 = all killed)). Details: 10 µM unless noted.

SMILES	growth
COc1ccc(C(=O)c2cc(OC)c(OC)c(OC)c2)cc1/C=C/C(=O)c1ccc(OC)c(OC)c1	6.83% (active)
COc1c(NC[C@H]2OC(O)[C@H](O)[C@@H](O)[C@@H]2O)c(=O)c1=O (stereo partly specified)	81.2% (inactive)
COc1cccc(/C=C/c2c(C(=O)O)cccc2[N+](=O)[O-])c1OC	101% (inactive)
COc1ccc(OC)c(C(=O)c2oc3ccc(Br)cc3c2N)c1	4.72% (active)
Nc1c(C(=O)Nc2ccccc2)sc2nc3c(cc12)CN(Cc1ccccc1)CC3	98.6% (inactive)
CN=S(=O)(NC(=O)c1ccc(Cl)cc1Cl)c1ccc(Br)s1 (stereo unspecified)	96.8% (inactive)
CC(C)C[C@H](NC(=O)[C@H](Cc1ccccc1)n1ccc(N2CCCCC2)cc1=O)B(O)O	1.97% (active)
COc1ccc(-c2cn[nH]c2-c2cc(OC)c3c(c2)OCO3)cc1	2.12% (active)
COc1ccccc1CNCCCN1C(=O)c2ccc3c4c(ccc(c24)C1=O)C(=O)N(CCCNCCCCNCCCCN)C3=O	13.8% (inactive)
Nc1c(C(=O)c2ccc(F)cc2)sc2nc3c(cc12)CCCC3	77.9% (inactive)
COc1cccc(C2CC(=O)Nc3c2c(C)nn3-c2nc3ccccc3[nH]2)c1OC (stereo unspecified)	8.46% (active)
COc1ccc(NC(=O)CSc2nc3ccc(Cl)cc3c(=O)n2-c2ccccc2C(F)(F)F)c(OC)c1OC	33.7% (inactive)
Cc1cc(C)c(NC(=O)c2sc3nc4c(cc3c2N)CN(Cc2ccccc2)CC4)c(C)c1	16.6% (inactive)
CC(C)[C@H](CO)Nc1nc(Nc2ccc(C(=O)NCCNS(=O)(=O)c3cccc4c(N(C)C)cccc34)c(Cl)c2)c2ncn(C(C)C)c2n1	-1.68% (active)
COc1ccc(C(=O)c2cc(OC)c(OC)c(OC)c2)cc1/C=C/C(=O)c1ccc2c(c1)OCO2	-9.53% (active)
Cc1ccc(Oc2nc3ccccc3cc2-c2nnc(Cn3c(COc4ccccc4)nc4ccccc43)o2)cc1	0.728% (active)
Nc1c(C(=O)Nc2ccccc2)sc2nc3c(cc12)CCCCC3	2.92% (active)
CC(C)C[C@H](NC(=O)Cn1ccc(NCc2ccccc2)cc1=O)B(O)O	2.78% (active)

SMILES	growth
CC(C)(C)c1ccc(S(=O)(=O)Oc2ccc3c4c(c(=O)oc3c2)CCCCC4)cc1	58.6% (inactive)
COc1cc(-c2nc(-c3nc4ccccc4[nH]3)cc3c2[nH]c2ccccc23)cc(OC)c1OC	16.8% (inactive)
O=C(Nc1ccc(OCc2nnc(-c3ccc(Cl)cc3)o2)c(F)c1)Nc1ccc(Cl)c(Cl)c1	51.7% (inactive)
COc1ccc(/C=C/C(=O)c2ccc(B(O)O)cc2)cc1O	82.6% (inactive)
COc1ccc(/C=C/C(=O)c2cc(OC)c(OC)c(OC)c2)cc1OCc1cn(Cc2ccc(F)cc2)nn1	0.459% (active)
CC(C)(C)OC(=O)N[C@@H](Cc1ccccc1)C(=O)N(Cc1ccccc1)C1(C(=O)NCc2ccccc2)CCN(Cc2ccccc2)CC1	33.9% (inactive)
COC(=O)c1cc(-c2cccs2)c(C#N)c(N)c1C#N	92.5% (inactive)
CCN(CC)P(=O)(N(CC)CC)N(CCCSC/C=C(\C)CC/C=C(\C)CCC=C(C)C)CCCN1CCN(C)CC1	87.2% (inactive)
O=C(O)c1cccc([N+](=O)[O-])c1/C=C/c1ccccc1	103% (inactive)
Cc1ccc(C(=O)c2sc3nc4c(cc3c2N)CCCC4)c(C)c1	6.69% (active)
COc1cc(/C=C\c2cc(OC)c(OC)c(OC)c2)cc(N/C=C\C(=O)c2c[nH]c3ccccc23)c1OC	-57.3% (active)
COc1cc(C(=O)/C=C/c2cc(C(=O)c3cc(OC)c(OC)c(OC)c3)ccc2OC)ccc1N	-10.7% (active)
CC(C)C[C@H](NC(=O)[C@@H](Cc1ccccc1)n1ccc(Nc2ccccc2)cc1=O)B(O)O	-5.5% (active)
COc1ccc(Cn2c(SC)nc(=O)n(Cc3ccc(Cl)cc3)c2=O)cc1	97.7% (inactive)
COc1ccc(Cn2cc(COc3cc(/C=C/C(=O)c4cc(OC)c(OC)c(OC)c4)ccc3OC)nn2)cc1	2.56% (active)
O=c1oc2cc(OS(=O)(=O)c3ccccc3)c(Cl)cc2c2c1CCCCCC2	81% (inactive)
COc1ccc(-c2nc(-c3nc4ccc(F)cc4[nH]3)cc3c2[nH]c2ccccc23)cc1	17.6% (inactive)
COc1ccc(C2CC(=O)Nc3c2c(C)nn3-c2nc3ccccc3[nH]2)cc1OC (stereo unspecified)	5.82% (active)
